# Hits are enriched below; roughly 2.4% of the tested compounds scored in any of these assays.
# CHT inh – inhibitors of human choline transporter CHT; AID 488975; actives 0.86% (n = 310,000); Q9GZV3; CHT-expressing cells, membrane potential dye, choline response; hits give low values; B-score at 10 µM;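 active means B-score over 3 SD under the library average, and starting fluorescence ratio not unusually high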;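 further: choline stimulus applied at its EC90 after an EC20 pre-addition; B-score computed on integrated fluorescence ratio after choline addition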
# TMEM16A inh – blocks the mouse calcium-activated chloride channel TMEM16A; Q8BHY3; actives 1.2% (n = 310,000); normalized B-score (activity score, 25-100; higher = stronger inhibition) at 10 µM; HEK293 TMEM16A/YFP iodide influx fluorescence, ionomycin;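 active means ratio plate-corrected score three or more library SD toward inhibition, starting fluorescence score within five deviations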;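 further: score derived from kinetic fluorescence span divided by baseline fluorescence per well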
# ANO1 activ – activators or potentiators of mouse TMEM16A chloride channel; Q8BHY3; B-score at 10 µM; actives 0.3% (n = 340,000); HEK293 TMEM16A/YFP-H148Q/I152L, iodide quench fluorescence; hits give low values;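 active means fluorescence-ratio B-score plate-corrected deviation score at least 3 library SD below zero, with starting fluorescence score within 5 deviations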;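 further: channel opened by trigger with iodide after compound preincubation; score built on the fluorescence ratio of max minus min over baseline; more negative score means more quench and so TMEM16A activation or potentiation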
# CHT PAM – allosterically activates the human high affinity choline transporter; Q9GZV3; CHT-expressing cells, membrane potential dye, choline EC20; hits give high values; LV-AA mutant CHT in HEK293 cells; B-score at 10 µM; actives 0.49% (n = 310,000);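 active means initial fluorescence not abnormally high and integrated response B-score, plate-corrected, over 3 SD above library mean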
# CHT act confirm – human CHT activation, confirmatory screen | shares compounds with CHT PAM | CHT-expressing cells, membrane potential dye fluorescence (FDSS); % of choline EC20–EC90 response window; HEK293 expressing CHT LV-AA mutant; choline added at its EC20 | activation, % at 10 µM | actives 91% (n = 2,500) | AID 504833;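 active means primary screen active, with duplicate mean activation above negative control mean plus 3 SD, cut at about 11% in these data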
# HEK293 MP dye – counter-screen for CHT activators: effect in parental HEK293 cells | shares compounds with CHT PAM | membrane potential dye fluorescence (FDSS); measured after EC20 choline addition | ratio readout change at 10 µM, hits read low | actives 62% (n = 2,500);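 active means duplicate-averaged ratio beyond 3 SD from buffer wells, up or down, though filed actives are nearly all decreases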
# The depositor's hits bear a star; i = inactive; nt = no result shown; ! = not active in a repeat.
SMILES,CHT inh,TMEM16A inh,ANO1 activ,CHT PAM,CHT act confirm,HEK293 MP dye
Cc1ccc(-c2nn(C)c(=O)c3ccccc23)cc1CN1CCCCC1,i,i,i,8.66*,26.8*,-52.2*
Cc1cc(C(=O)CSc2nnnn2C)c(C)n1-c1ccc2c(c1)OCCO2,i,i,i,i,nt,nt
Cc1ccc(OCc2cc(C(=O)N(C)Cc3cnn(-c4ccccc4C)c3)no2)cn1,i,i,i,i,nt,nt
O=C(CSCCc1ccccn1)Nc1ccccn1,i,i,i,i,nt,nt
N#Cc1c(NC(=O)CCn2cnc3ccccc3c2=O)oc(-c2ccccc2)c1-c1ccccc1,i,i,i,i,4.6,i
CCN(CC)CCCNC(=O)C1CCC(CNS(=O)(=O)c2ccc(Cl)cc2)CC1 (stereo unspecified),i,i,i,i,nt,nt
O=C1N=C(O)CN1/N=C/c1ccc(-c2ccc([N+](=O)[O-])cc2)o1,i,i,i,7.57*,32.1*,-32*
O=[N+]([O-])c1ccc(N2CCOCC2)cn1,i,i,i,i,nt,nt
CC(CC(=O)Nc1ccc(C(N)=O)cc1)c1ccccc1 (stereo unspecified),i,i,i,i,nt,nt
CN1CCc2c(sc3nc(SCC(N)=O)n(-c4ccccc4)c(=O)c23)C1,i,i,i,i,40.5*,-33.8*
COC(=O)c1c(NC(=O)c2ccccc2C(=O)O)sc2c1CCC2,i,i,i,i,nt,nt
O=C(Cn1nc(-c2ccccc2)c2ccccc2c1=O)NCC1CCCO1 (stereo unspecified),i,i,i,i,nt,nt
Cc1cc(N2CCOCC2)nc2cc(O)ccc12,i,i,i,9.23*,73.8*,-45.2*
CCCCc1n(CC(=O)c2ccc(Cl)cc2)c2ccccc2[n+]1C,i,i,i,i,13.8*,i
CC(Oc1ccccc1)C(=O)N(CCC1=CCCCC1)c1c(N)n(Cc2ccccc2)c(=O)[nH]c1=O (stereo unspecified),i,i,i,i,10.8*,i
O=C(NC1CCCCC1)c1ccc(CNc2nc(=S)[nH]c3ccccc23)cc1,i,i,i,i,nt,nt
CCN(CC(=O)NCc1ccc(Cl)cc1)C(=O)CSc1cc(C)ccc1C,i,i,i,i,nt,nt
COc1ccc(-n2nc(C(=O)NCC(=O)NCCCN3CC(C)CC(C)C3)c3ccccc3c2=O)cc1Cl (stereo unspecified),i,i,i,7.66*,43.1*,-46.9*
O=C(c1ccco1)N1CCN(S(=O)(=O)c2ccc3[nH]c(=O)oc3c2)CC1,i,i,i,i,nt,nt
Cn1c(=O)c2c(nc(SCCN3CCCCC3)n2C)n(C)c1=O,i,i,i,i,55.6*,-72.4*
O=C1CC2(CCN(C(=O)c3ccccc3Cl)CC2)Oc2ccccc21,i,i,i,i,-8.9,i
Cc1ccc(C(C)C)c(OCc2nn(CC(=O)c3ccc(OC(F)F)cc3)c3[n+]2CCCCC3)c1,i,i,i,9.8*,9.1,i
COc1ccc(-c2nc3cnccn3c2Nc2ccc(C)cc2)cc1,i,i,i,i,35.6*,-28.3*
c1ccc(CN2CCN(CCCNc3ccc4nnc(-c5ccccc5)n4n3)CC2)cc1,i,i,i,7.84*,54.1*,-47.8*
COc1cc(C(=O)Nc2nc(-c3cccs3)cs2)cc(OC)c1OC,i,i,i,i,nt,nt
SMILES,CHT inh,TMEM16A inh,ANO1 activ,CHT PAM,CHT act confirm,HEK293 MP dye
CC(C)(C)c1ccc(NC(=O)CN2C(=O)NC(C)(C3CC3)C2=O)cc1 (stereo unspecified),nt,nt,i,nt,nt,nt
O=C(NCc1cccnc1)c1ccc(COc2ccc3c(c2)CCC3)o1,i,i,i,i,nt,nt
c1cnc2c(c1)ccc1cccnc12,i,i,i,6.63*,61.9*,-105*
CC1CCCN(c2ccc([N+](=O)[O-])cc2C(=O)c2ccccc2)C1 (stereo unspecified),i,i,i,7.57*,27.4*,i
COc1ccc(C(=O)NNC(=S)NC(=O)c2ccc(OC)cc2)cc1,i,i,i,i,nt,nt
COc1ccc(C(=O)NCCOc2ccccc2)cc1S(=O)(=O)N1CCOCC1,nt,nt,i,nt,nt,nt
Cc1ccn2c(NC3CCCC3)c(-c3ccncc3)nc2c1,i,i,i,7.16*,47.0*,-63*
CCC(CC)c1nnc(NC(=O)c2nc3nc(C)cc(C)n3n2)s1,i,i,i,7.28*,29.6*,-30.9*
O=C1C2CC=C(Cl)CC2C(=O)N1CCC[n+]1cccc2ccccc21 (stereo unspecified),i,i,i,i,50.1*,-25*
CCN(CC)c1ccc(-c2nc3cnccc3n2C)cc1,i,i,i,10.3*,32.5*,-49.1*
O=C(N/C(=C\c1ccc(Cl)cc1)C(=O)N1CCOCC1)c1ccc([N+](=O)[O-])cc1,i,i,i,i,nt,nt
Cc1ccc(CNc2ccc3nnc(-c4ccccc4)n3n2)cc1,i,i,i,i,nt,nt
Cc1ccc(NC(=O)Nc2ccccc2)cc1[N+](=O)[O-],i,i,i,i,nt,nt
O=C(O)Cn1cnc2sc3c(c2c1=O)CCCC3,i,i,i,i,nt,nt
CN1CCN(c2ccc(S(=O)(=O)N3CCCCC3)cc2NC(=O)c2ccc(C#N)cc2)CC1,i,i,i,i,1.8,i
O=C(NCc1cccnc1)/C(=C\c1ccc(-c2ccc(Cl)c(Cl)c2)o1)S(=O)(=O)c1ccccc1,i,i,-6.08*,6.68*,13.6*,i
CCOC(=O)N1CCN(c2ncnc3scc(-c4ccccc4)c23)CC1,i,i,i,9.68*,14.8*,i
Cc1ccc(Cn2cnc3ccccc32)cc1C,i,i,i,i,nt,nt
Cc1cc(OCC(=O)NCCCN2CCOCC2)c2c(C)cc(=O)oc2c1,i,i,i,6.52*,60.2*,-52.5*
Nc1nonc1C(=O)N/N=C/c1cc2c(cc1[N+](=O)[O-])OCO2,i,i,i,i,nt,nt
O=C(N=C1SC2CS(=O)(=O)CC2N1Cc1ccc(Cl)cc1)C1CCCO1 (stereo unspecified),i,i,i,i,nt,nt
C/C(=N\NC(=O)c1nn(C)cc1Br)c1ccncc1,i,i,i,7.26*,16.6*,-36.8*
CSc1ncc(C(=O)Nc2cccc(Cl)c2)c(C)n1,i,i,i,i,nt,nt
Cc1nn2c(NCCN(C)C)c3c(nc2c1-c1ccccc1)CCCC3,i,i,i,i,11.4*,-50.7*
CCOc1nc(-c2ccccc2O)nc2ccccc12,i,i,i,i,nt,nt
Cc1ccc2nc(N3CCN(C)CC3)c(C=O)c(=O)n2c1,i,i,i,i,74.3*,-50.8*
COc1ccc(OC)c2c(C)cc(N3CCN(C(=O)c4ccc(F)cc4)CC3)nc12,i,i,i,6.55*,41.4*,-68.5*
